High-throughput results: PubChem BioAssay, National Center for Advancing Translational Sciences (NCATS)
DRD3 agonist – qHTS of D3 Dopamine Receptor Agonist: qHTS; max activation, %; hit rate 0.58% among 410,000; D3R DiscoveRx beta-arrestin cells, luminescence, 90 min; D(3) dopamine receptor (Homo sapiens), P35462; in the data active = max activation above about 30%; note: 0% is about no effect
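Agonist-mode cell screen: cells plated at 1500/well and incubated overnight at 37 °C, then exposed to library compounds for 90 min at 37 °C. Detection reagent was added for 30–60 min at room temperature, and luminescence was read.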
BRCA1 expr act – qHTS Assay to Identify Small Molecule Activators of BRCA1 Expression | AID 624202, 2012 | hit rate 1.1% among 380,000 | Potency, µM (top dose mostly 46.1 µM), inactives show at the highest dose activation, actives largely listed as activators | MCF7-BRCA1-FFLuc reporter, luminescence, 48 h; response scale: scaled: vehicle 0%, 10 µM genistein 100%; note: potency is the fitted concentration of half-maximal effect; nearly all actives have a fitted effect of over 80% in size
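MCF7 cells carrying a BRCA1-firefly luciferase reporter (2000 cells/well, phenol-red free MEM) were attached for 2 h at 37 °C, then given compounds for 48 h. Luminescence was read 15 min after luciferase reagent; activity normalized to genistein (10 microM) and DMSO.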
DRD3 antagonist – qHTS of D3 Dopamine Receptor Antagonist: qHTS; max response, negative = inhibition, %; D3R cells, DiscoveRx beta-arrestin luminescence, antagonist mode; stronger effect = lower value; hit rate 2.5% among 360,000; AID 652054, 2013; in the data active = max response below about -50%; inconclusive = no clear call, values can overlap the other calls; note: % is set by controls: 0 for no effect and ±100 for the full control effect
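Cells expressing the human receptor were seeded at 1500 cells/well, incubated overnight at 37 degrees C in 5% CO2, then exposed to library compounds with dopamine controls for 90 minutes at 37 degrees C before luminescent detection.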
RGS4 inh – Inhibitors of Regulator of G Protein Signaling (RGS) 4: qHTS. Transcreener GDP fluorescence polarization, RGS4-accelerated GTP hydrolysis. Potency, µM (highest dose often 114 µM), without a hit: at the highest dose activity change, negative = inhibition, usual class: inhibitors. hit rate 0.039% among 390,000. AID 504845, 2011; note: potency is the fitted concentration of half-maximal effect; % is set by controls: 0 for no effect and ±100 for the full control effect; nearly all actives have a fitted effect of over 75% in size
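MLSMR compounds (23 nl, pin-transferred) preincubated 10 min at room temperature with a 500nM (2x) first reagent, then RGS4 at 900nM (2x) plus Transcreener GDP mix added; fluorescence polarization (620/688 nm) read before and after 90 min at 30 °C.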
B2AR arrestin – qHTS assay of beta-arrestin-biased ligands of beta2-adrenergic receptor. hit rate 0.02% among 330,000. Potency, µM (top dose mostly 46.1 µM), inactives show at the highest dose activation, usual class: activators. Beta-2 adrenergic receptor (Homo sapiens), P07550. beta-arrestin recruitment to beta2AR, cell-based reporter;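 note: potency is the fitted concentration of half-maximal effect; 0% = DMSO controls and full agonism = EC100 isoproterenol or metaproterenol; nearly all actives have a fitted effect of over 65% in size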
Target sequence (P07550 whole entry, looked up): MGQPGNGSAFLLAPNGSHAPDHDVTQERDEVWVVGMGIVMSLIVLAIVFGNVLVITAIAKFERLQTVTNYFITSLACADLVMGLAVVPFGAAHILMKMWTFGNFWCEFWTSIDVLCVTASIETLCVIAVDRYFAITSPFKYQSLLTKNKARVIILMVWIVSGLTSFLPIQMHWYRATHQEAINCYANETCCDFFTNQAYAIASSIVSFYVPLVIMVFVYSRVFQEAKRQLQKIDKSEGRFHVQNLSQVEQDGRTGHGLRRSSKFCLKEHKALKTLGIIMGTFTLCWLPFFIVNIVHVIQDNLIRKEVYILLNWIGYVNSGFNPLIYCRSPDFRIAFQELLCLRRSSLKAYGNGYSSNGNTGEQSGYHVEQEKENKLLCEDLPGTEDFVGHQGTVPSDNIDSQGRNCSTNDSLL
PTHR1 agonist – qHTS for PTHR1 Agonists: Primary Screen; Parathyroid hormone/parathyroid hormone-related peptide receptor (Homo sapiens), Q03431; HEK293 GP2 PTHR1 cells, GloSensor cAMP luminescence, 1 h; Potency, µM (highest dose often 115 µM), without a hit: top-dose activation, most hits filed as activators; hit rate 0.075% among 410,000; AID 743266, 2014; note: potency is the fitted concentration of half-maximal effect; nearly all actives have a fitted effect of over 55% in size
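HEK-293-derived GP2 cells expressing PTHR1 and a GloSensor cAMP reporter, 3,000/well, plated overnight, given luciferin plus IBMX (each 0.5 mM as added) for 1 h at 37 °C, then compound for 1 h at 37 °C. Luminescence was read after 15 min at room temperature.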
An asterisk follows results filed as active; ! = a repeat was not active; [ ] = another dose, or the depositor's remark. Hits are enriched below; roughly 3.7% of the tested compounds scored in any of these assays. Unless noted, calls come from the whole dose curve; as a rule, active = well fitted curve in the direction sought with a large enough effect; inconclusive = small, poorly fitted or top-dose-only effect, or another doubt; inactive = no such curve, though single readings can be large; an effect the other way counts as inactive or inconclusive.

How did COc1cc(NC(=O)C[n+]2ccc(C(=O)c3ccccc3)cc2)cc(OC)c1 do in these assays?
DRD3 agonist: -19.6; BRCA1 expr act: -3.7%; DRD3 antagonist: -72.1*; RGS4 inh: 2.8%; B2AR arrestin: 0.1%; PTHR1 agonist: -1.7%

Results for COC(=O)[C@]1(Cc2ccccc2)N[C@H](CN(C)C(=O)Nc2ccc(OC)cc2)[C@@H]2C(=O)N(C)C(=O)[C@@H]21 ?
DRD3 agonist: 3.7; BRCA1 expr act: 2.1%; DRD3 antagonist: -52.7*; RGS4 inh: 2.2%; B2AR arrestin: -2.3%; PTHR1 agonist: inactive

What do the screens show for `COc1cccc(-c2sc3ccc(OC)cc3c2C#CCC(C)O)c1` (stereo not drawn)?
DRD3 agonist: 5.7; BRCA1 expr act: -46.4%; DRD3 antagonist: 22.1; RGS4 inh: 0.0%; B2AR arrestin: -0.6%; PTHR1 agonist: -23.4%

Results for O=C(Cc1cccs1)N/N=C/C(Br)=C/c1ccccc1 ?
DRD3 agonist: -5.9; BRCA1 expr act: 5.01µM*; DRD3 antagonist: inconclusive; RGS4 inh: 38.5%; B2AR arrestin: 0.0%; PTHR1 agonist: -10.3%

What do the screens show for `Cc1ccc(S(=O)(=O)Nc2cccc3cccnc23)cc1`?
DRD3 agonist: -11.7; BRCA1 expr act: -79.5%; DRD3 antagonist: -80.6*; RGS4 inh: 9.5%; B2AR arrestin: -0.4%; PTHR1 agonist: -23.6%

What do the screens show for `CC(=O)Nc1ccc(OCC(O)CN2CCN(c3cc(Cl)ccc3C)CC2)cc1` (stereo not drawn)?
DRD3 agonist: -58.5; BRCA1 expr act: 1.3%; DRD3 antagonist: -9.7; RGS4 inh: 17.7%; B2AR arrestin: -0.1%; PTHR1 agonist: -0.1%[57.5 µM]

How did Cc1cccc(Nc2nc(Cl)ncc2F)c1C do in these assays?
DRD3 agonist: -2.4; BRCA1 expr act: -2.5%; DRD3 antagonist: 22.5; RGS4 inh: -19.3%; B2AR arrestin: 0.5%; PTHR1 agonist: 3.8%

What do the screens show for `N#C/C(=C(/O)COC(=O)c1ccc2c(c1)OCCO2)c1nc2ccccc2[nH]1`?
DRD3 agonist: -2.4; BRCA1 expr act: -35.4%; DRD3 antagonist: -62.1*; RGS4 inh: 9.6%; B2AR arrestin: -1.5%; PTHR1 agonist: -4.7%[57.5 µM]

What do the screens show for `O=C(C1CCC(CNS(=O)(=O)c2cccs2)CC1)N1CCN(c2ccc(Cl)cc2)CC1` (stereo not drawn)?
DRD3 agonist: 41.5*!; BRCA1 expr act: -45.1%; DRD3 antagonist: 98.4; RGS4 inh: 25.2%; B2AR arrestin: -0.7%; PTHR1 agonist: -42.9%

Results for CN(C)CCNc1ncnc2c1cnn2-c1ccc(Cl)cc1 ?
DRD3 agonist: -4.4; BRCA1 expr act: -73.9%; DRD3 antagonist: -63.8*; RGS4 inh: 10.6%; B2AR arrestin: -0.1%; PTHR1 agonist: -60.2%

Results for COc1ccc2oc(=O)c(C(=O)Nc3cccc(C(=O)O)c3)cc2c1 ?
DRD3 agonist: 3.5; RGS4 inh: 17.0%; PTHR1 agonist: -22.0%

How did O=C(NCc1ccccc1)OC1CC2CC1[C@H]1CCCCN1C2=O (stereo partly drawn) do in these assays?
DRD3 agonist: -8.2; BRCA1 expr act: 2.5%; DRD3 antagonist: -24.3; PTHR1 agonist: 4.9%

What do the screens show for `CCN(CC)c1ccc(/C=C2/C(=O)c3ccc(C(=O)O)cc3C2=O)cc1`?
DRD3 agonist: -11.5; BRCA1 expr act: -4.5%; DRD3 antagonist: -56.2*; RGS4 inh: -28.9%; B2AR arrestin: 0.7%; PTHR1 agonist: inactive

Results for Cc1cc(=O)oc2cc(OCCSCCN3CCCC3)ccc12 ?
DRD3 agonist: -19.3; BRCA1 expr act: 1.2%; DRD3 antagonist: -2.9; RGS4 inh: -11.3%; B2AR arrestin: -0.6%; PTHR1 agonist: -4.4%

How did CCOc1ccc(CCNC(=O)c2cc3n(n2)CCCN(Cc2ccc(C)cc2)C3=O)cc1OCC do in these assays?
DRD3 agonist: -24.8; RGS4 inh: 8.6%; PTHR1 agonist: inactive
